According to publication PMC8384837, “Expanding the binding specificity for RNA recognition by a PUF domain”:
Where a chain is given by its changes, count along the chain named.

What was measured:
Assay in all cases: yeast three-hybrid, YBZ-1, SC-Leu-His + 0.5 mM 3-AT, 4 days
Details in all cases: tags: N-Gal4 AD-HA kept; label: inside an RPR1-promoter hybrid RNA with tandem MS2 sites; ssRNA
[1] = target: PUM1 PUF domain R4-MNV (Homo sapiens, UniProt Q14671 828-1176, N971M;H972N;Q975V)
How it was run: (§1)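 Pumilio-1 PUF domain libraries, randomized at the three base-contacting residues of each repeat, were co-expressed with matching RNA elements from a centromeric plasmid in strain YBZ-1, which carries a LexA–MS2 coat fusion and a HIS3 reporter. Transformants grew for four days on SC-Leu (input) or on SC-Leu-His + 0.5 mM 3-AT (selection), and the repeat regions were PCR-amplified and Illumina-sequenced. The interaction score is the log change in variant frequency from input to selection. That logarithm is base 2, with a pseudocount of 1 where a variant was absent.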

[2] = target: PUM1 PUF domain R4-YFG (Homo sapiens, UniProt Q14671 828-1176, N971Y;H972F;Q975G)
How it was run: as §1

[3] = target: PUM1 PUF domain R5-DYG (Homo sapiens, UniProt Q14671 828-1176, C1007D;R1008Y;Q1011G)
How it was run: as §1

[4] = target: PUM1 PUF domain R3-VRC (Homo sapiens, UniProt Q14671 828-1176, C935V;Q939C)
How it was run: as §1

[5] = target: T1, PUM1 PUF domain R6-KFG (Homo sapiens, UniProt Q14671 828-1176, N1043K;Y1044F;Q1047G)
T1 sequence: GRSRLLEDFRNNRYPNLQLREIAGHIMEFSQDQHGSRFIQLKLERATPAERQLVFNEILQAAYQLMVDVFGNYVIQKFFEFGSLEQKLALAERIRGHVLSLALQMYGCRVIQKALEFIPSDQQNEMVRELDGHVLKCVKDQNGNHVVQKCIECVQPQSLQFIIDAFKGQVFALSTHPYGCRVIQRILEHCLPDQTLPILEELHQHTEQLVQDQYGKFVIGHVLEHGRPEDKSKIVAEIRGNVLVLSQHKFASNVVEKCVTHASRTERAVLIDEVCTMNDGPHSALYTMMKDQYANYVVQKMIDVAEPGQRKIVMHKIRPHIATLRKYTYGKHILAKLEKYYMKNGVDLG
How it was run: as §1

[6] = target: PUM1 PUF domain R3-IRC (Homo sapiens, UniProt Q14671 828-1176, C935I;Q939C)
How it was run: as §1

[7] = target: T2, PUM1 PUF domain R6-GFG (Homo sapiens, UniProt Q14671 828-1176, N1043G;Y1044F;Q1047G)
T2 sequence: T1 sequence with K216G
How it was run: as §1

[8] = target: PUM1 PUF domain R1-NWR (Homo sapiens, UniProt Q14671 828-1176, S863N;R864W;Q867R)
How it was run: as §1

[9] = target: PUM1 PUF domain R1-KHR (Homo sapiens, UniProt Q14671 828-1176, S863K;R864H;Q867R)
How it was run: as §1

[10] = target: PUM1 PUF domain R1-VYR (Homo sapiens, UniProt Q14671 828-1176, S863V;R864Y;Q867R)
How it was run: as §1

[11] = target: PUM1 PUF domain R8-PWK (Homo sapiens, UniProt Q14671 828-1176, N1122P;Y1123W;Q1126K)
How it was run: as §1

[12] = target: PUM1 PUF domain R8-KHG (Homo sapiens, UniProt Q14671 828-1176, N1122K;Y1123H;Q1126G)
How it was run: as §1

[13] = target: PUM1 PUF domain R3-EWC (Homo sapiens, UniProt Q14671 828-1176, C935E;R936W;Q939C)
How it was run: as §1

[14] = target: PUM1 PUF domain R7-LNR (Homo sapiens, UniProt Q14671 828-1176, S1079L;E1083R)
How it was run: as §1

[15] = target: PUM1 PUF domain R2-NRD (Homo sapiens, UniProt Q14671 828-1176, Y900R;Q903D)
How it was run: as §1

[16] = target: T3, PUM1 PUF domain R6-SRE (Homo sapiens, UniProt Q14671 828-1176, N1043S;Y1044R;Q1047E)
T3 sequence: T1 sequence with K216S, F217R, G220E
How it was run: as §1

Sequence: GGCUAGAACUAGUGGAUCCCCCGGCGCCCGGCGGCUCGAGCCCGGGUAAGUGUACAUAGUCUGCAUGCCGCCGGGCGCCAUGCCUGCAGGUCGACUCUAGAAAACAUG
- binding signal [1]: 0.87 log2 enrichment (interaction score)

Sequence: GGCUAGAACUAGUGGAUCCCCCGGCGCCCGGCGGCUCGAGCCCGGGUAAGUGUAUAUAGUCUGCAUGCCGCCGGGCGCCAUGCCUGCAGGUCGACUCUAGAAAACAUG
- binding signal [1]: 3.98 log2 enrichment (interaction score)
- binding signal [2]: 3.63 log2 enrichment (interaction score)

Sequence: GGCUAGAACUAGUGGAUCCCCCGGCGCCCGGCGGCUCGAGCCCGGGUAAGUGUCAAUAGUCUGCAUGCCGCCGGGCGCCAUGCCUGCAGGUCGACUCUAGAAAACAUG
- binding signal [3]: 3.79 log2 enrichment (interaction score)

Sequence: GGCUAGAACUAGUGGAUCCCCCGGCGCCCGGCGGCUCGAGCCCGGGUAAGUGUAAAUAGUCUGCAUGCCGCCGGGCGCCAUGCCUGCAGGUCGACUCUAGAAAACAUG
- binding signal [3]: 3.86 log2 enrichment (interaction score)
- binding signal [4]: 3.72 log2 enrichment (interaction score)
- binding signal [5]: 3.39 log2 enrichment (interaction score)
- binding signal [6]: 2.81 log2 enrichment (interaction score)
- binding signal [2]: 2.07 log2 enrichment (interaction score)
- binding signal [7]: 3.55 log2 enrichment (interaction score)

Sequence: GGCUAGAACUAGUGGAUCCCCCGGCGCCCGGCGGCUCGAGCCCGGGUAAGUGUAAGUAGUCUGCAUGCCGCCGGGCGCCAUGCCUGCAGGUCGACUCUAGAAAACAUG
- binding signal [4]: 0.33 log2 enrichment (interaction score)

Sequence: GGCUAGAACUAGUGGAUCCCCCGGCGCCCGGCGGCUCGAGCCCGGGUAAGUGUAAAUCGUCUGCAUGCCGCCGGGCGCCAUGCCUGCAGGUCGACUCUAGAAAACAUG
- binding signal [8]: 6.94 log2 enrichment (interaction score)
- binding signal [9]: 5.17 log2 enrichment (interaction score)
- binding signal [10]: 2.62 log2 enrichment (interaction score)

Sequence: GGCUAGAACUAGUGGAUCCCCCGGCGCCCGGCGGCUCGAGCCCGGGUAAGUGUAAAUUGUCUGCAUGCCGCCGGGCGCCAUGCCUGCAGGUCGACUCUAGAAAACAUG
- binding signal [8]: 4.99 log2 enrichment (interaction score)
- binding signal [9]: 2.59 log2 enrichment (interaction score)

Sequence: GGCUAGAACUAGUGGAUCCCCCGGCGCCCGGCGGCUCGAGCCCGGGUAAGCGUAAAUAGUCUGCAUGCCGCCGGGCGCCAUGCCUGCAGGUCGACUCUAGAAAACAUG
- binding signal [11]: 5.71 log2 enrichment (interaction score)
- binding signal [12]: 5.27 log2 enrichment (interaction score)

Sequence: GGCUAGAACUAGUGGAUCCCCCGGCGCCCGGCGGCUCGAGCCCGGGUAAGUGUAACUAGUCUGCAUGCCGCCGGGCGCCAUGCCUGCAGGUCGACUCUAGAAAACAUG
- binding signal [13]: 4.45 log2 enrichment (interaction score)

Sequence: GGCUAGAACUAGUGGAUCCCCCGGCGCCCGGCGGCUCGAGCCCGGGUAAGUCUAAAUAGUCUGCAUGCCGCCGGGCGCCAUGCCUGCAGGUCGACUCUAGAAAACAUG
- binding signal [14]: 3.62 log2 enrichment (interaction score)

Sequence: GGCUAGAACUAGUGGAUCCCCCGGCGCCCGGCGGCUCGAGCCCGGGUAAGGGUAAAUAGUCUGCAUGCCGCCGGGCGCCAUGCCUGCAGGUCGACUCUAGAAAACAUG
- binding signal [12]: 3.34 log2 enrichment (interaction score)

Sequence: GGCUAGAACUAGUGGAUCCCCCGGCGCCCGGCGGCUCGAGCCCGGGUAAGUGUAAAAAGUCUGCAUGCCGCCGGGCGCCAUGCCUGCAGGUCGACUCUAGAAAACAUG
- binding signal [15]: 3.12 log2 enrichment (interaction score)

Sequence: GGCUAGAACUAGUGGAUCCCCCGGCGCCCGGCGGCUCGAGCCCGGGUAAGUGGAAAUAGUCUGCAUGCCGCCGGGCGCCAUGCCUGCAGGUCGACUCUAGAAAACAUG
- binding signal [16]: 5.64 log2 enrichment (interaction score)
